# In the supplement of paper PMC4022240:
# ± gives the standard deviation.
# T1: HaloTag-ATRX ADD domain (163-292)
# T1 chain: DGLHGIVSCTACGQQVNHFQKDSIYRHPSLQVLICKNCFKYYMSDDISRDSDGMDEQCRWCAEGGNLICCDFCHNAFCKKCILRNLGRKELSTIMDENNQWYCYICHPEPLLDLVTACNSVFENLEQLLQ
# Key:
# Experiment in all cases: peptide microarray binding signal (635 nm), min-max normalized on array (fraction of array maximum); higher = stronger binding
# [1] = molecular target: T1, HaloTag-ATRX ADD domain (163-292)
# Procedure, shortened: (§1)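 For each library, binding signal was taken as the triplicate-spot mean intensity and then min-max scaled. Spots of histone 13-mer peptide–cellulose conjugates on nitrocellulose, printed in triplicate with a Cy3 tracer, were probed for 1 h at 4°C with either biotin-labelled HaloTag reader fusions (10 nM to 1 μM) and streptavidin-Alexa Fluor 647 or rabbit histone antibodies (1:10,000 to 1:2,000) and anti-rabbit Alexa 647. Readout at 635 nm came from an Axon GenePix 4000B.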
# [2] = molecular target: HaloTag-ING2 PHD (mouse Ing2 200-280)
# Procedure, shortened: as §1
# [3] = molecular target: anti-H3K4me3 antibody ab8580
# Procedure, shortened: as §1
# [4] = molecular target: anti-H3K9me3 antibody ab8898
# Procedure, shortened: as §1
# [5] = peptide region: H3 20-32, peptide modifications: H3R26me2s H3K27me3, binder concentration: 1:2,000 dilution
# [6] = peptide region: H3 20-32, peptide modifications: H3R26me2s H3K27me3, binder concentration: 1:10,000 dilution
# [7] = peptide region: H3 20-32, peptide modifications: H3T22ph H3K23me2, binder concentration: 1:2,000 dilution
# [8] = peptide region: H3 20-32, peptide modifications: H3T22ph H3K23me2, binder concentration: 1:10,000 dilution
# [9] = peptide region: H3 30-42, peptide modifications: H3K36ac H3K37me1, binder concentration: 1:2,000 dilution
# [10] = peptide region: H3 30-42, peptide modifications: H3K36ac H3K37me1, binder concentration: 1:10,000 dilution
# [11] = peptide region: H3 20-32, peptide modifications: H3R26me2s, binder concentration: 1:2,000 dilution
# [12] = peptide region: H3 20-32, peptide modifications: H3R26me2s, binder concentration: 1:10,000 dilution
# [13] = peptide region: H3 30-42, peptide modifications: H3K36me1 H3K37ac, binder concentration: 1:2,000 dilution
# [14] = peptide region: H3 30-42, peptide modifications: H3K36me1 H3K37ac, binder concentration: 1:10,000 dilution
binder,measurement,setting,value
LATKAARKSAPAT [H3 20-32 L A T K A A Rme2s Kme3 S A P A T],peptide microarray binding signal,"[1]; peptide region: H3 20-32, peptide modifications: H3R26me2s H3K27me3, binder concentration: 50 nM",0.00342 ± 5.6e-05
same,peptide microarray binding signal,"[1]; peptide region: H3 20-32, peptide modifications: H3R26me2s H3K27me3, binder concentration: 500 nM",0.003095 ± 2.4e-05
same,peptide microarray binding signal,"[2]; peptide region: H3 20-32, peptide modifications: H3R26me2s H3K27me3, binder concentration: 10 nM",0.00889 ± 0.00023
same,peptide microarray binding signal,"[2]; peptide region: H3 20-32, peptide modifications: H3R26me2s H3K27me3, binder concentration: 100 nM",0.00808 ± 0.00038
same,peptide microarray binding signal,[3]; [5],0.0443 ± 0.0026
same,peptide microarray binding signal,[3]; [6],0.0353 ± 0.0044
same,peptide microarray binding signal,[4]; [5],0.082 ± 0.006
same,peptide microarray binding signal,[4]; [6],0.0554 ± 0.0085
LATKAARKSAPAT [H3 20-32 L A Tph Kme2 A A R K S A P A T],peptide microarray binding signal,"[1]; peptide region: H3 20-32, peptide modifications: H3T22ph H3K23me2, binder concentration: 50 nM",0.004921 ± 4.8e-05
same,peptide microarray binding signal,"[1]; peptide region: H3 20-32, peptide modifications: H3T22ph H3K23me2, binder concentration: 500 nM",0.00605 ± 0.00026
same,peptide microarray binding signal,"[2]; peptide region: H3 20-32, peptide modifications: H3T22ph H3K23me2, binder concentration: 10 nM",0.0107 ± 0.0003
same,peptide microarray binding signal,"[2]; peptide region: H3 20-32, peptide modifications: H3T22ph H3K23me2, binder concentration: 100 nM",0.00893 ± 0.00037
same,peptide microarray binding signal,[3]; [7],0.00359 ± 3.6e-05
same,peptide microarray binding signal,[3]; [8],0.00268 ± 0.00016
same,peptide microarray binding signal,[4]; [7],0.00201 ± 8.1e-05
same,peptide microarray binding signal,[4]; [8],0.00196 ± 1.8e-05
PATGGVKKPHRYR [H3 30-42 P A T G G V Kac Kme P H R Y R],peptide microarray binding signal,"[1]; peptide region: H3 30-42, peptide modifications: H3K36ac H3K37me1, binder concentration: 50 nM",0.00235 ± 2.8e-05
same,peptide microarray binding signal,"[1]; peptide region: H3 30-42, peptide modifications: H3K36ac H3K37me1, binder concentration: 500 nM",0.00586 ± 0.00013
same,peptide microarray binding signal,"[2]; peptide region: H3 30-42, peptide modifications: H3K36ac H3K37me1, binder concentration: 10 nM",0.00418 ± 0.00019
same,peptide microarray binding signal,"[2]; peptide region: H3 30-42, peptide modifications: H3K36ac H3K37me1, binder concentration: 100 nM",0.0056 ± 0.00056
same,peptide microarray binding signal,[3]; [9],0.00253 ± 0.00052
same,peptide microarray binding signal,[3]; [10],0.00177 ± 5.8e-05
same,peptide microarray binding signal,[4]; [9],0.0165 ± 0.003
same,peptide microarray binding signal,[4]; [10],0.00265 ± 6.2e-05
LATKAARKSAPAT [H3 20-32 L A T K A A Rme2s K S A P A T],peptide microarray binding signal,"[1]; peptide region: H3 20-32, peptide modifications: H3R26me2s, binder concentration: 50 nM",0.00668 ± 0.00025
same,peptide microarray binding signal,"[1]; peptide region: H3 20-32, peptide modifications: H3R26me2s, binder concentration: 500 nM",0.01295 ± 0.0001
same,peptide microarray binding signal,"[2]; peptide region: H3 20-32, peptide modifications: H3R26me2s, binder concentration: 10 nM",0.0106 ± 0.00025
same,peptide microarray binding signal,"[2]; peptide region: H3 20-32, peptide modifications: H3R26me2s, binder concentration: 100 nM",0.0116 ± 0.00039
same,peptide microarray binding signal,[3]; [11],0.00451 ± 0.00012
same,peptide microarray binding signal,[3]; [12],0.00479 ± 0.00014
same,peptide microarray binding signal,[4]; [11],0.0047 ± 0.00025
same,peptide microarray binding signal,[4]; [12],0.00329 ± 9.9e-05
PATGGVKKPHRYR [H3 30-42 P A T G G V Kme Kac P H R Y R],peptide microarray binding signal,"[1]; peptide region: H3 30-42, peptide modifications: H3K36me1 H3K37ac, binder concentration: 50 nM",0.00263 ± 0.00011
same,peptide microarray binding signal,"[1]; peptide region: H3 30-42, peptide modifications: H3K36me1 H3K37ac, binder concentration: 500 nM",0.0039 ± 5.6e-05
same,peptide microarray binding signal,"[2]; peptide region: H3 30-42, peptide modifications: H3K36me1 H3K37ac, binder concentration: 10 nM",0.00298 ± 3.3e-05
same,peptide microarray binding signal,"[2]; peptide region: H3 30-42, peptide modifications: H3K36me1 H3K37ac, binder concentration: 100 nM",0.00354 ± 8.3e-05
same,peptide microarray binding signal,[3]; [13],0.00145 ± 6.2e-05
same,peptide microarray binding signal,[3]; [14],0.00137 ± 5.4e-05
same,peptide microarray binding signal,[4]; [13],0.00163 ± 7.6e-05
same,peptide microarray binding signal,[4]; [14],0.00127 ± 2.5e-05
